Assay outcomes deposited in PubChem BioAssay by National Center for Advancing Translational Sciences (NCATS).
The list is not random: actives were taken first. Their share in the collection is about 2.4%.
SmPrx2 inh = blocks S. mansoni peroxiredoxin 2 enzymatic activity. S. mansoni Prx2 activity coupled to TGR/GSH (TGR is thioredoxin glutathione reductase), NADPH fluorescence loss, qHTS. Potency, µM. 65,000 compounds, 0.07% hits. AID 448
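Purified S. mansoni TGR and Prx2 in pH 7.4 phosphate buffer with EDTA and Tween-20 were preincubated with compounds for 15 min. Further NADPH/GSH was added, then a 2.5 mM H2O2 aliquot initiated turnover, followed kinetically by NADPH fluorescence.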
LT uptake inh = inhibitors of anthrax lethal toxin internalization. AID 912. Cells, anthrax lethal toxin internalization, FRET ratio (460/530). 70,000 compounds, 0.67% hits. Potency, µM (series often up to 40 µM), for inactives: at the highest dose activity change, negative = inhibition, hits mostly inhibitors; further: on the % scale 0 is the no-effect control and ±100 the full control effect; nearly all actives have a fitted effect of over 50% in size
AmpC inh det = inhibitors of E. coli AmpC beta-lactamase with detergent; 71,000 compounds, 0.09% hits; AID 584; purified AmpC, nitrocefin hydrolysis with detergent; Potency, µM (doses to about 28.7 µM), inactives show top-dose activity change, negative = inhibition; active means well fitted curve in the direction sought with a large enough effect; inconclusive means small, poorly fitted or top-dose-only effect; further: on the % scale 0 is the no-effect control and ±100 the full control effect
Target sequence (P00811 whole entry, looked up): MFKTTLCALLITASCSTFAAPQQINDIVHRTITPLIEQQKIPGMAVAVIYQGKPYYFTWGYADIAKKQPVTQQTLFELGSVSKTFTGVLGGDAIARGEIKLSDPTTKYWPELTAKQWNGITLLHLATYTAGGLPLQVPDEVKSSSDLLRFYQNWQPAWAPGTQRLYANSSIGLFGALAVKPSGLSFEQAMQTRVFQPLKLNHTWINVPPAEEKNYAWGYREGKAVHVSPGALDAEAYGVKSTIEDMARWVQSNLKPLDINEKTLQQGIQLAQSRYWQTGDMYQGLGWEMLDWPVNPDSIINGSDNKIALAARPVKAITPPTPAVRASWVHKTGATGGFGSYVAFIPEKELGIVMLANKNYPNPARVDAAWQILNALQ
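E. coli AmpC (5.3 nM) in 20 mM phosphate pH 7.0 with 0.01% Triton X-100, preincubated 15 min RT with compound; nitrocefin (2 uL of 800 uM stock) hydrolysis followed by 480 nm absorbance every 20 s over 4 min.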
AmpC inh no det = inhibitors of E. coli AmpC beta-lactamase without detergent | AmpC nitrocefin hydrolysis, absorbance 480 nm, no detergent | AID 585 | Potency, µM (series often up to 28.7 µM), inactives show top-dose activity change, negative = inhibition | 71,000 compounds, 1.8% hits; further: % of control where 0% means no effect
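AmpC, 20 mM phosphate pH 7.0; 15 min cpd preinc, RT; start with nitrocefin (800 uM stock); A480 kinetic read, 20 s intervals, 4 min. No-enzyme wells = negative control.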
Active calls of the source: *; ? = inconclusive; nt = not tested or not shown; [ ] = another dose, or the depositor's remark. Unless noted, the call rests on the fitted dose curve. Potency means the concentration at half of the fitted maximal effect.

SMILES	SmPrx2 inh	LT uptake inh	AmpC inh det	AmpC inh no det
CCN(CC)CCCNC(=O)c1cc2c(=O)n(C)c3ccccc3c2n1C	nt	10µM*	9%	?
COc1cc(NC(=O)c2cc(CC(C)C)on2)c(OC)cc1Cl	>57	?	10%	4µM*[single pt active]
O=c1c(-c2cccc(Cl)c2)nc2cncnc2n1Cc1ccccc1Cl	>57	?	0%	0%
Cc1cc(NC(=O)c2cc(C)on2)no1	>57	0%	0%	7%
CCNc1ncc2nc(-c3cccc(C#N)c3)c(=O)n(Cc3cccc(OC)c3)c2n1	>57	?	-2%	-6%
COc1ccc(OC)c(C2CC(=O)N3CN(c4ccc(C)c(Cl)c4)CSC3=C2C#N)c1 (configuration not stated)	>57	-15%	11%	-8%
O=c1c(-c2ccccc2)coc2c(CN3CCCC3)c(O)ccc12	>57	14%	-4%	-8%
COC(=O)[C@](C)(N)Cc1ccc(O)cc1	>57	-4%	-2%	-3%
Cc1ccc(-c2noc(CN3C(C)CCCC3C)n2)cc1 (configuration not stated)	>57	-12%	12%	4µM*[single pt active]
CCCC[C@@H]1C[C@H]1C(NC(=O)c1ccco1)c1ccc(-c2ccccc2)cc1 (some centres not stated)	>57	-10%	-3%	13µM*[single pt active]
CSc1ccccc1NC(=O)c1ccncc1	>57	-2%	1%	5%
CC1=C(C(=O)OC(C)C)C(c2ccncc2)n2ncnc2N1 (configuration not stated)	>57	?	-3%	-1%
O=C1c2ccccc2C(Nc2ccc(S(=O)(=O)N3CCOCC3)cc2)N1c1cccnc1 (configuration not stated)	>57	?	10%	4µM*[single pt active]
[N-]=[N+]=N[C@@H]1[C@H](O)[C@H](CO)O[C@@H]1n1cnc2c(N)ncnc21	>57	?	-1%[5.75 µM]	4%[5.75 µM]
O=c1c(-c2ccc(F)c(F)c2)nc2cncnc2n1Cc1ccc(F)cc1	>57	?	-3%	13%
CN(CCc1ccc(Cl)c(Cl)c1)[C@H]1CCCC[C@H]1N1CCCC1	>57	25µM*	-6%	42%
Cc1oc(-c2cccs2)nc1CS(=O)CC(=O)NCCc1ccccc1 (configuration not stated)	>57	-15%	7%	10%
COc1ccc(Nc2ncnc3c2cnn3-c2ccccc2)cc1OC	>57	?	6%	25%
Cc1nn2c(=O)cc(CSc3nc4ccccc4[nH]3)nc2s1	>57	8%	13%	4µM*[single pt active]
O=C(O)COc1ccc(C(=O)Cc2ccc3c(c2)OCCCO3)c(O)c1	>57	-7%	-1%	-11%
O=C(Cn1ncc2c(=O)oc3ccccc3c21)NC1CC1	>57	-8%	-1%	0%
CCOC(=O)c1c(CN(CC)CC)oc2cc(Br)c(O)cc12	>57	?	8%	4µM*[single pt active]
CS(=O)(=O)N1CCC2(CC1)CN(c1ccccc1)C2	>57	10%	-4%	114%
O=c1cc(-c2ccccc2)oc2cc(O)c(O)c(O)c12	>57	1.3µM*	-4%	7.9µM*
COC(=O)NC(/C(C(=O)OC)=C(\C)NCc1ccccc1)c1ccc2ccccc2c1 (configuration not stated)	nt	-21%[8 µM]	nt	nt
SMILES	SmPrx2 inh	LT uptake inh	AmpC inh det	AmpC inh no det
Cc1ccc(NC(=O)C2CCCN(S(=O)(=O)c3ccc4c(c3)oc(=O)n4C)C2)nc1 (configuration not stated)	>57	3%	14%	4µM*[single pt active]
O=C(Nc1cnn(Cc2ccc(F)cc2)c1)c1cc(-c2cccs2)on1	>57	0%	-3%	13µM*[single pt active]
CCOC(=O)c1c(NC(=O)c2cc(C3CC3)on2)sc(C(C)=O)c1C	>57	1%	5%	-20%
O=C1CC(N2CCC(c3nc4ccccc4[nH]3)CC2)C(=O)N1Cc1ccccc1 (configuration not stated)	>57	0%	-3%	36%
CS(=O)(=O)N1CCC2(CCCN(Cc3ccccc3)C2)CC1	>57	?	1%	0%
COC(=O)c1ccc(C(NC(=O)OCc2ccccc2)/C(C)=C/[C@@H](C)C(=O)NCc2nn(-c3ccccc3)nc2C)cc1 (some centres not stated)	nt	-5%	17%	24%
COc1nc(Cl)nc(Cl)c1Cl (tested in a mixture with another compound)	>57	-3%[8 µM]	-4%[5.75 µM]	7%[5.75 µM]
Cc1ccc(Cn2c(SCC(=O)Nc3cc(C)on3)nc3ccccc3c2=O)cc1	>57	11%	-1%	13µM*[single pt active]
COc1nc(-c2ccccc2)cc(-c2ccc(OC)c(OC)c2)n1	nt	13µM*	-6%	120%
CCCSCCCNC(=O)CC1Oc2ccccc2NC1=O (configuration not stated)	>57	-1%	12%	4µM*[single pt active]
O=C(O)c1cccc([As]=[As]c2cccc(C(=O)O)c2)c1 (configuration not stated)	0.25*	?	0%[5.75 µM]	4%[5.75 µM]
CCN(CC)CCNC(=O)c1cn(CC)c2ccc(S(=O)(=O)N(C)C)cc2c1=O	>57	-5%	13%	3.2µM*[single pt active]
CCN(CC)CCn1c(-c2ccccc2)nc2c(NCCOC)nc(C)nc21	nt	-8%	10%	26%
Cc1cc(NC(=O)c2noc3c2CCc2ccccc2-3)no1	>57	-1%	9%	4µM*[single pt active]
CC(=O)c1cccc(NC2c3ccccc3C(=O)N2Cc2ccc3c(c2)OCO3)c1 (configuration not stated)	>57	-18%	13%	4µM*[single pt active]
CC(C)CN(CCNC(=O)CC1Oc2ccccc2NC1=O)CC(C)C (configuration not stated)	>57	-3%	13%	4µM*[single pt active]
CCOC(=O)c1c(NC(=O)c2cc(C3CC3)on2)sc2c1CCCC2	>57	-1%	6%	-2%
COc1cc(C2CC(=O)N3CN(c4ccccc4C)CSC3=C2C#N)cc(OC)c1OC (configuration not stated)	>57	?	-6%	48%
O=C(CCc1nc2ccccc2[nH]1)NC1CCCCC1	>57	-15%	4%	4µM*[single pt active]
CN1CCN(CCCNC(=O)c2cc3c(=O)n(C)c4ccccc4c3s2)CC1	>57	10µM*	5%	33%
Brc1ccc(-c2nnc3sc(CNC4CCCC4)cn23)cc1	>57	-11%	10%	4µM*[single pt active]
N[C@@H](Cc1cccnn1)C(=O)O	>57	-5%[8 µM]	-3%[5.75 µM]	8%[5.75 µM]
CS(=O)(=O)N1CCC2(CCN(c3ccccc3)CC2)CC1	>57	8%	-2%	17%
COc1ccc(Cl)cc1NC(=O)CSc1ncnc2c1oc1ccccc12	>57	?	-3%	13µM*[single pt active]
CCN1CCN(c2cc(C)c3cc(NC(=O)c4ccc5c(c4)OCO5)ccc3n2)CC1	>57	10µM*	11%	60%
C/C(=C\C(=O)c1ccncc1)Nc1ccccc1O	nt	2.5µM*	5%	0%
CCOc1ccc(C2CC(c3cccc(C)c3)n3ncnc3N2)cc1 (configuration not stated)	>57	-13%	13%	83%
